# Assays:
# [1] = biological target: ALK tyrosine kinase receptor (Homo sapiens) (UniProt Q9UM73); details: at 10 µM
# [2] = biological target: T1, Activin receptor type-1B (Homo sapiens) (UniProt P36896); details: at 1 µM
# T1 sequence (whole entry): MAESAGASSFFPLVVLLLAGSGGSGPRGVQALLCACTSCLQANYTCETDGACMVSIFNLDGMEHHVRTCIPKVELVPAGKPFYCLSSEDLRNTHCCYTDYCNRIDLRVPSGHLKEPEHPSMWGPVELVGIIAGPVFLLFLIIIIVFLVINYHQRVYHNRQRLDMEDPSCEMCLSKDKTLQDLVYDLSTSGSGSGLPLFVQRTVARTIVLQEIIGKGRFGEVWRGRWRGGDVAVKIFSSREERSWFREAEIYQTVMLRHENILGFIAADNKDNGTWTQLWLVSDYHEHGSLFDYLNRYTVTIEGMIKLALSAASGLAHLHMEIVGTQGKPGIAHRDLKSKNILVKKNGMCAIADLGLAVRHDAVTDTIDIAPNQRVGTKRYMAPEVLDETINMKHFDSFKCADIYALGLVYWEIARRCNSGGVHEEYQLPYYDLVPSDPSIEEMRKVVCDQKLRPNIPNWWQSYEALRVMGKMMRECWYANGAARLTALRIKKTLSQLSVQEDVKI
# [3] = biological target: T1, Activin receptor type-1B (Homo sapiens); details: at 10 µM
# [4] = biological target: T2, AMP-activated protein kinase (AMPK) alpha-1/beta-1/gamma-1 (Homo sapiens) (UniProt P54619+Q9Y478+Q13131); details: at 1 µM
# T2 sequence (P54619 whole entry): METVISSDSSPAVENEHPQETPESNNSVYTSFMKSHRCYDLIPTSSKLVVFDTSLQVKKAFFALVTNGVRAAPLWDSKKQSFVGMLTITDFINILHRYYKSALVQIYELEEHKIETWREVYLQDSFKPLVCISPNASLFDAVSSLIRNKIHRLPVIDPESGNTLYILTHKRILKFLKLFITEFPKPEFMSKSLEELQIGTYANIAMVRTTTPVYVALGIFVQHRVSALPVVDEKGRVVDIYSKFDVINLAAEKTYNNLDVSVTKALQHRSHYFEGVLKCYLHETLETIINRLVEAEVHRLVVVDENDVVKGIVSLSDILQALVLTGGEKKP
# T2 sequence (Q13131 whole entry partner): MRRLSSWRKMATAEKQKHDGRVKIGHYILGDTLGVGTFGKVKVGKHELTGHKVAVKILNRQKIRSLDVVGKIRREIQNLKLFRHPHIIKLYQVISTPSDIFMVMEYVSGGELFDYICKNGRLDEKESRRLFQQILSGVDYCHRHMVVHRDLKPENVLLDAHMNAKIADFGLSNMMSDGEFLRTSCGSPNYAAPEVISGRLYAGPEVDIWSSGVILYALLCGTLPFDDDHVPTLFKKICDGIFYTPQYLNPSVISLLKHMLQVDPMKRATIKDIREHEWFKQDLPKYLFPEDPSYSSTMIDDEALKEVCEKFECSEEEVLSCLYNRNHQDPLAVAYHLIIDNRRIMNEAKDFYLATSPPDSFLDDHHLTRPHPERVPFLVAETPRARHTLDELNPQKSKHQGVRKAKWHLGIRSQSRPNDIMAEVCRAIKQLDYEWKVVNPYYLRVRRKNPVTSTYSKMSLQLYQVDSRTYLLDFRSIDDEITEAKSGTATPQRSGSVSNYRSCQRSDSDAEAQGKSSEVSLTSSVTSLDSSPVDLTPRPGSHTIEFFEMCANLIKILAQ
# T2 sequence (Q9Y478 2-270 partner limits assumed): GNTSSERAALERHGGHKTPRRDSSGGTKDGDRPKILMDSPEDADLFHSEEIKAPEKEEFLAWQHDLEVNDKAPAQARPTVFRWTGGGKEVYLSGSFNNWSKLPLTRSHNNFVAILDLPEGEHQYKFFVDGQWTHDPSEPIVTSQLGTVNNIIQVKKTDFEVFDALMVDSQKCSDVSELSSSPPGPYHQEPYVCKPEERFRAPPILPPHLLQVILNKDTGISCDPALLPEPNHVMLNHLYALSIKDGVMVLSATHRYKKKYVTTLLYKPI
# [5] = biological target: T2, AMP-activated protein kinase (AMPK) alpha-1/beta-1/gamma-1 (Homo sapiens); details: at 10 µM
# [6] = biological target: T3, AMP-activated protein kinase, AMPK (Homo sapiens) (UniProt P54646+O43741+P54619+Q9UGJ0+Q9Y478+Q13131+Q9UGI9); details: at 1 µM
# [7] = biological target: T3, AMP-activated protein kinase, AMPK (Homo sapiens); details: at 10 µM
# [8] = biological target: T4, NUAK family SNF1-like kinase 1 (Homo sapiens) (UniProt O60285); details: at 1 µM
# T4 sequence (whole entry): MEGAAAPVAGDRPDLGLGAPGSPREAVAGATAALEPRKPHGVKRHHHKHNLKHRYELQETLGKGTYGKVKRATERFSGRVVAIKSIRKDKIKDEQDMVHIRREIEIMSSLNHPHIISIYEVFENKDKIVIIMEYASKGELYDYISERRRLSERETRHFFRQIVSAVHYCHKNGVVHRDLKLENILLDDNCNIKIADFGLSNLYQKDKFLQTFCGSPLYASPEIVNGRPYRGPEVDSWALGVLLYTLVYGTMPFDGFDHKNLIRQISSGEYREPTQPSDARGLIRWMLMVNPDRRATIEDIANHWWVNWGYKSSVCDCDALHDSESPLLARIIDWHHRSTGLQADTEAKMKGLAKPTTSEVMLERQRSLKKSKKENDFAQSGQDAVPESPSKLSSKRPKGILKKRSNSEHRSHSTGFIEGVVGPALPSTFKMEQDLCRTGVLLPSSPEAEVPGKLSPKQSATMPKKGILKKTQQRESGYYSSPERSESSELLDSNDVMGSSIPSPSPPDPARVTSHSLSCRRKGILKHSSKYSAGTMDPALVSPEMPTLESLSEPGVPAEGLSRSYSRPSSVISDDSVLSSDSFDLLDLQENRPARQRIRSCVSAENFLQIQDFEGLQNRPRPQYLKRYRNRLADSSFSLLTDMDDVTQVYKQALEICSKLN
# [9] = biological target: T4, NUAK family SNF1-like kinase 1 (Homo sapiens); details: at 10 µM
# [10] = biological target: Platelet-derived growth factor receptor alpha (Homo sapiens) (UniProt P16234); details: at 10 µM
# [11] = biological target: Platelet-derived growth factor receptor beta (Homo sapiens) (UniProt P09619); details: at 10 µM
# Platelet-derived growth factor receptor beta (Homo sapiens), sequence (P09619 whole entry): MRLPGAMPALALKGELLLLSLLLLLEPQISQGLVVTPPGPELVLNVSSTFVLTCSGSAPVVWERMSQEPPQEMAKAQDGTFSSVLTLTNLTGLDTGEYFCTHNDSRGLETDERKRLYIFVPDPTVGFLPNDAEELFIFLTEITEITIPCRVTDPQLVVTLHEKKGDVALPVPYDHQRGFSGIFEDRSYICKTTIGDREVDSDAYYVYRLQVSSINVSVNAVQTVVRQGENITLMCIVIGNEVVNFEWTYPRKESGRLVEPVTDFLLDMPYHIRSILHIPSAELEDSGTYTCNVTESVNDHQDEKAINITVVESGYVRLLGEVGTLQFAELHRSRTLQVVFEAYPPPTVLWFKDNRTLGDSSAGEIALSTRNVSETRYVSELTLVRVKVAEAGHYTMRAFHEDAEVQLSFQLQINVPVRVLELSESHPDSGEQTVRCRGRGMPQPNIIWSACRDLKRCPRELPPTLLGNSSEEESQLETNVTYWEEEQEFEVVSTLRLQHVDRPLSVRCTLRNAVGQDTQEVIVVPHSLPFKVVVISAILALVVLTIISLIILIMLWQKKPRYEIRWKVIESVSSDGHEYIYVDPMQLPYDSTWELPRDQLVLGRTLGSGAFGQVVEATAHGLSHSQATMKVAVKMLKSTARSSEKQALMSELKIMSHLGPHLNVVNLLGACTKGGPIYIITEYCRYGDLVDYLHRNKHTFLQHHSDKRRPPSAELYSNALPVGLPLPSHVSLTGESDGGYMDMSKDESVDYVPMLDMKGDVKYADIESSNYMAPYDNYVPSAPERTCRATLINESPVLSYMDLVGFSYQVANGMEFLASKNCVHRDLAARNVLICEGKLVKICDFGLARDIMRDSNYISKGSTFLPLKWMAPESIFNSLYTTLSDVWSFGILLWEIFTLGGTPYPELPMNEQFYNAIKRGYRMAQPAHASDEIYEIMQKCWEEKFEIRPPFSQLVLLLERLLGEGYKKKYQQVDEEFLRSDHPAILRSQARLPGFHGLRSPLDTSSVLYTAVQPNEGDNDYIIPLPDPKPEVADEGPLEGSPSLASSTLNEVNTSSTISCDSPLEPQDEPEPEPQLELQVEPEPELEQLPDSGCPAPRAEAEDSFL
# [12] = biological target: T5, 3-phosphoinositide-dependent protein kinase 1 (Homo sapiens) (UniProt O15530); details: at 1 µM
# T5 sequence (whole entry): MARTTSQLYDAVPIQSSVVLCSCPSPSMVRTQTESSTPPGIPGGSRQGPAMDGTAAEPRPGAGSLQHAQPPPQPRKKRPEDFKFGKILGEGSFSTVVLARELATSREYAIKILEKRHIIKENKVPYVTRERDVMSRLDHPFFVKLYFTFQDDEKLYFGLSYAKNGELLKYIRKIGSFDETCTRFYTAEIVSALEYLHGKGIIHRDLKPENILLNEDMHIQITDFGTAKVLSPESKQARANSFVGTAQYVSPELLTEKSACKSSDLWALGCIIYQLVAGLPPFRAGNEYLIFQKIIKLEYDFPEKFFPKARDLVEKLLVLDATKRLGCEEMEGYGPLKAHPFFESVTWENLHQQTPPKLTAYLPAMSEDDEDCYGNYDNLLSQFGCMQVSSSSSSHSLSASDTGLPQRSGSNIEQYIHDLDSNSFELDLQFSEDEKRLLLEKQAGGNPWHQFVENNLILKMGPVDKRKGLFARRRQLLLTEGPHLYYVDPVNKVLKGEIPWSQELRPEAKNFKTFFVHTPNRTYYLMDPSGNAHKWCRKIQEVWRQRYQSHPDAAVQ
# [13] = biological target: T5, 3-phosphoinositide-dependent protein kinase 1 (Homo sapiens); details: at 10 µM
# [14] = biological target: cAMP-dependent protein kinase catalytic subunit alpha (Homo sapiens) (UniProt P17612); details: at 10 µM
# [15] = biological target: RAC-gamma serine/threonine-protein kinase (Homo sapiens) (UniProt Q9Y243); details: at 1 µM
# RAC-gamma serine/threonine-protein kinase (Homo sapiens), sequence (Q9Y243 whole entry): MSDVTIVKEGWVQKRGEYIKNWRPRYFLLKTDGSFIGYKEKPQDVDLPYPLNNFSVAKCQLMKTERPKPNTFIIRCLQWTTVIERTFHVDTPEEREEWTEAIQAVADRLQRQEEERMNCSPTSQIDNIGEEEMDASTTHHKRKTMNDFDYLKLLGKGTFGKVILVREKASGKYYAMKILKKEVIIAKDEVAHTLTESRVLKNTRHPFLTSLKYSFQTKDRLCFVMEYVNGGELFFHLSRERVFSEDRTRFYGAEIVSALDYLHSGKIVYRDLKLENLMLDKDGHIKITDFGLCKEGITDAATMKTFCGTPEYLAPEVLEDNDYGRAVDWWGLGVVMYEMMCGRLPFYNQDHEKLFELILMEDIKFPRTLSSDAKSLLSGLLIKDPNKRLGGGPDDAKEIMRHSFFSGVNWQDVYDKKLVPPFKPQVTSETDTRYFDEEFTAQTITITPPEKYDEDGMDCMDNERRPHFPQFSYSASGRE
# [16] = biological target: RAC-gamma serine/threonine-protein kinase (Homo sapiens) (UniProt Q9Y243); details: at 10 µM
# [17] = biological target: Platelet-derived growth factor receptor alpha (Homo sapiens) (UniProt P16234); details: at 1 µM
# [18] = biological target: Platelet-derived growth factor receptor beta (Homo sapiens) (UniProt P09619); details: at 1 µM
# [19] = biological target: T6, Mitogen-activated protein kinase kinase kinase 5 (Homo sapiens) (UniProt Q99683); details: at 1 µM
# T6 sequence (whole entry): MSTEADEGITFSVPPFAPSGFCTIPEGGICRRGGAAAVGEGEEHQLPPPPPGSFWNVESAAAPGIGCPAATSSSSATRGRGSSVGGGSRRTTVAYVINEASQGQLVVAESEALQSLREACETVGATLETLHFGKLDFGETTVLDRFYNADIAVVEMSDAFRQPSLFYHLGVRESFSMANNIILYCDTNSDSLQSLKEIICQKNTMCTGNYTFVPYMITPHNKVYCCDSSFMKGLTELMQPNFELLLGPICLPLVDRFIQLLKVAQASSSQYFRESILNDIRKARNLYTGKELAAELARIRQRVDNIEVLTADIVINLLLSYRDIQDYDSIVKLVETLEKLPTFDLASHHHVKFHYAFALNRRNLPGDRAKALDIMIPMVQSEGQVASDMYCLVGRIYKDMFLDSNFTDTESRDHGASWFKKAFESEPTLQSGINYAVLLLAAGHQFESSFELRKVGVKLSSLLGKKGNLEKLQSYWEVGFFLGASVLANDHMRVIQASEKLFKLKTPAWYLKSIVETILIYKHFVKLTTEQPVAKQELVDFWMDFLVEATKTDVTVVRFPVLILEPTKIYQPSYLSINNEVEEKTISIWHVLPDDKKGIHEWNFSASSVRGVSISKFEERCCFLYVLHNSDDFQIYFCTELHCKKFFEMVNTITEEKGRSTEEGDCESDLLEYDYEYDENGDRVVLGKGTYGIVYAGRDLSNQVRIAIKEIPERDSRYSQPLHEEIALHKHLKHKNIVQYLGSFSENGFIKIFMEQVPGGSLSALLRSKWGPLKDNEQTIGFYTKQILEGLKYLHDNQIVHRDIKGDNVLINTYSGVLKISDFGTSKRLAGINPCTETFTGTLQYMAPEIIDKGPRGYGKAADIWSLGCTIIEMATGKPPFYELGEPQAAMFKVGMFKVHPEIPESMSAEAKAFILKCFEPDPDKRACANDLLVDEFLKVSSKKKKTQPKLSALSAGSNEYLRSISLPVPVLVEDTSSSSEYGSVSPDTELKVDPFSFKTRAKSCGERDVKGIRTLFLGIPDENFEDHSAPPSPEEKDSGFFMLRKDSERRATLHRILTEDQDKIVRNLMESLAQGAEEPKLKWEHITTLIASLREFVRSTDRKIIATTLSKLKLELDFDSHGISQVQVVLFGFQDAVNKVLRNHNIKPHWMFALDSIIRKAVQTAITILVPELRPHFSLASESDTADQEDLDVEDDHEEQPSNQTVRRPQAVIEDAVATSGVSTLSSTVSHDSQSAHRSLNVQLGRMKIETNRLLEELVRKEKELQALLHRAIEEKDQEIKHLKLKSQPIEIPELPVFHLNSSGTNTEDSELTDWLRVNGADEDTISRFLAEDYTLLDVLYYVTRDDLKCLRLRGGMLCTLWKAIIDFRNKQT
# [20] = biological target: cAMP-dependent protein kinase catalytic subunit alpha (Homo sapiens) (UniProt P17612); details: at 1 µM
# ALK tyrosine kinase receptor (Homo sapiens), sequence (Q9UM73 19-1620 limits assumed): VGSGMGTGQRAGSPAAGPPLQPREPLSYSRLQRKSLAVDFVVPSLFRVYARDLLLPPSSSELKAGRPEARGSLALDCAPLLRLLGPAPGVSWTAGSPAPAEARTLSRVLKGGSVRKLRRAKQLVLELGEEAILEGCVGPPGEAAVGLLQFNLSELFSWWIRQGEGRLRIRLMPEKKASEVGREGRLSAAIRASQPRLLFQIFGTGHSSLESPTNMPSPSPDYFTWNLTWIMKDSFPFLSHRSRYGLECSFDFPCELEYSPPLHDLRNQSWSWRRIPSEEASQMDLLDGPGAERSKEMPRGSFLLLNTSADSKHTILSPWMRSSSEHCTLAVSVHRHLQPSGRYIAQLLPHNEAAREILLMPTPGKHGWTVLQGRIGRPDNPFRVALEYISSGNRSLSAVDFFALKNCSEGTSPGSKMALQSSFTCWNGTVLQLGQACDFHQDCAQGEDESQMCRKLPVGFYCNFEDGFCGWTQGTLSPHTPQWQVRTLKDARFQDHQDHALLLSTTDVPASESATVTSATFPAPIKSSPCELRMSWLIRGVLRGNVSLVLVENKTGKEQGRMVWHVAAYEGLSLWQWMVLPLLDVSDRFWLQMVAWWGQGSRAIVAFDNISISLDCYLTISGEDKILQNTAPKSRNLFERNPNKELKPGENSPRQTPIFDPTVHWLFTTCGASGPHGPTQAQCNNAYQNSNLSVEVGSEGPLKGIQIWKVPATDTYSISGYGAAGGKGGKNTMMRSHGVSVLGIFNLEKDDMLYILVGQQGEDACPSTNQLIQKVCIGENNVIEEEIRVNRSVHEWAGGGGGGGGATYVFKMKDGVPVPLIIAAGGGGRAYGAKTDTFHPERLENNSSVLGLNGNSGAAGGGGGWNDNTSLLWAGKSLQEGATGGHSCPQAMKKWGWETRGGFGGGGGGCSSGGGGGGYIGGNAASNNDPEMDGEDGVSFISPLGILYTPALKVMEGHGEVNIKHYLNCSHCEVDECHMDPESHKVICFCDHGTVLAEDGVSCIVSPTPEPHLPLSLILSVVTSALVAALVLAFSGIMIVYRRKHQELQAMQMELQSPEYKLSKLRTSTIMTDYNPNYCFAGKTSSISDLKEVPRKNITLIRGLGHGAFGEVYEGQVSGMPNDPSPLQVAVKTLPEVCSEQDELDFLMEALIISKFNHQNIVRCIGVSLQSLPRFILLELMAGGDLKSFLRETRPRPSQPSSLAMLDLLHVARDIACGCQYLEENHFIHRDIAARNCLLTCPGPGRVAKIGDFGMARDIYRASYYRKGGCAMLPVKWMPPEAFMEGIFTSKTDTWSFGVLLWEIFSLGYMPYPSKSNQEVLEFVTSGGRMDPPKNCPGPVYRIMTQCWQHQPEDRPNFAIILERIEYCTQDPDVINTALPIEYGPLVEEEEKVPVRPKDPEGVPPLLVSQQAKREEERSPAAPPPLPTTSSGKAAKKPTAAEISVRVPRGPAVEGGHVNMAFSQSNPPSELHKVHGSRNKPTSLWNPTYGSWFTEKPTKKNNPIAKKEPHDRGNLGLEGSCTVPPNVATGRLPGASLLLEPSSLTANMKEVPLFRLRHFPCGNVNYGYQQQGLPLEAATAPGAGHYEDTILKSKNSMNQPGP
structure (smiles),measurement,setting,value
O=C1NC(=O)C(c2c[nH]c3ccccc23)=C1c1c[nH]c2ccccc12,residual activity,[1],44%
same,residual activity,[2],114%
same,residual activity,[3],75%
same,residual activity,[4],72%
same,residual activity,[5],15%
same,residual activity,[6],66%
same,residual activity,[7],10%
same,residual activity,[8],83%
same,residual activity,[9],24%
same,residual activity,[10],77%
same,residual activity,[11],83%
same,residual activity,[12],71%
same,residual activity,[13],18%
same,residual activity,[14],55%
same,residual activity,[15],100%
same,residual activity,[16],36%
CCOc1nc(NC(=O)Cc2cc(OC)ccc2OC)cc(N)c1C#N,residual activity,[1],69%
CN(C)S(=O)(=O)c1ccc2c(c1)/C(=C/c1cc3c([nH]1)CCCC3)C(=O)N2,residual activity,[1],29%
same,residual activity,[2],111%
same,residual activity,[3],56%
same,residual activity,[4],43%
same,residual activity,[5],29%
same,residual activity,[6],45%
same,residual activity,[7],37%
same,residual activity,[8],10%
same,residual activity,[9],3%
same,residual activity,[17],33%
same,residual activity,[10],29%
same,residual activity,[18],80%
same,residual activity,[11],90%
same,residual activity,[15],92%
same,residual activity,[16],88%
NC(=O)c1ccc(-c2nc(-c3ccc4c(c3)OCCO4)c(-c3ccccn3)[nH]2)cc1,residual activity,[1],52%
same,residual activity,[2],31%
same,residual activity,[3],0%
same,residual activity,[4],90%
same,residual activity,[5],92%
same,residual activity,[9],91%
same,residual activity,[19],98%
same,residual activity,[11],75%
same,residual activity,[20],92%
same,residual activity,[14],96%
same,residual activity,[15],98%
same,residual activity,[16],94%
O=C1Cc2c([nH]c3ccc(Br)cc23)-c2ccccc2N1,residual activity,[1],56%
same,residual activity,[3],72%
same,residual activity,[4],75%
same,residual activity,[5],44%
same,residual activity,[8],13%
same,residual activity,[9],2%
same,residual activity,[20],89%
same,residual activity,[14],94%
O=c1c(-c2ccc(F)cc2)c(-c2ccncc2)[nH]n1-c1ccc(Cl)cc1,residual activity,[1],65%
same,residual activity,[3],22%
same,residual activity,[19],100%
same,residual activity,[18],100%
same,residual activity,[11],99%
same,residual activity,[16],65%
Cc1cc(C)c(/C=C2\C(=O)Nc3ccccc32)[nH]1,residual activity,[1],13%
same,residual activity,[4],55%
same,residual activity,[5],29%
same,residual activity,[8],35%
same,residual activity,[9],19%
same,residual activity,[15],101%
Nc1nccc(-c2c(-c3ccc(F)cc3)ncn2C2CCNCC2)n1,residual activity,[3],40%
same,residual activity,[7],70%
same,residual activity,[9],77%
same,residual activity,[14],64%
O=C1Nc2ccc(Cl)cc2/C1=C/c1cc(Cl)c(O)c(Cl)c1,residual activity,[1],19%
same,residual activity,[4],79%
same,residual activity,[5],40%
same,residual activity,[6],77%
same,residual activity,[7],40%
same,residual activity,[8],69%
same,residual activity,[9],50%
same,residual activity,[19],93%
same,residual activity,[17],60%
same,residual activity,[10],10%
same,residual activity,[18],75%
same,residual activity,[11],25%
same,residual activity,[20],68%
same,residual activity,[14],66%
same,residual activity,[15],96%
same,residual activity,[16],80%
CSc1nc(-c2ccc(F)cc2)c(-c2ccnc(NC(C)c3ccccc3)c2)[nH]1 (centres undefined),residual activity,[1],56%
same,residual activity,[4],88%
same,residual activity,[5],59%
same,residual activity,[6],80%
same,residual activity,[7],56%
same,residual activity,[8],101%
same,residual activity,[9],60%
same,residual activity,[19],101%
same,residual activity,[20],101%
same,residual activity,[14],133%
